Calls of active or inactive are those of the source.

Assay [1] has as its target Albumin (Bos taurus) (UniProt P02769). The assay can be described thus: compounds binding labelled BSA control protein – biochemical, small-molecule microarray, Alexa647 label, 635/667 nm fluorescence, artefact control for SMM control protein annotation, profiling panel (AID 1118).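 Note: score merges 667 nm emission intensity and signal-to-noise per printed compound spot.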 Conditions: BSA-A647 binding, fluorescence 635 nm, higher = more signal.
Assay [2] in a line: probe aXIP binding to arrayed compounds – biochemical, NeuroSMM set, 635/667 nm fluorescence, primary screen (AID 1119).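 Note: probe is the protein aXip251-270 applied at 1 µg/mL to compound-printed slides; binding of probe to printed compounds measured as 667 nm fluorescence plus signal to noise.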 Conditions: small-molecule microarray, higher = more signal, called active from +8 up or from −8 down.
A short description of assay [3]: probe aNOTCH3 binding on compound microarray – biochemical, small-molecule microarray, 635/667 nm fluorescence, primary screen (AID 1120).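 Note: probe is a biotin-tagged antibody raised against NOTCH3 rather than NOTCH3 protein; score merges spot fluorescence near 667 nm with spot signal to noise.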 Conditions: higher = more signal.
The nature of assay [4]: probe aNOTCH2 binding on compound microarray – biochemical, small-molecule microarray, 635/667 nm fluorescence, primary screen (AID 1121).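 Note: score merges feature fluorescence read at 667 nm with its signal to noise.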 The settings on record: higher = more signal.
Assay [5] addresses Carbonic anhydrase 2 (Homo sapiens) (UniProt P00918). The assay can be described thus: compounds binding carbonic anhydrase 2 – biochemical, small-molecule microarray, Alexa647-labelled CAII, profiling panel (AID 1122). Conditions: CAII-A647 binding fluorescence, higher = more signal.
Assay [6] can be described thus: COS7 lysate on small-molecule microarray, probe aHis, 635 nm (AID 1123).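 Note: z-score combines 667nm fluorescence intensity with signal-to-noise per printed compound spot.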 Conditions: COS7 cell lysate, fluorescence, higher = more signal.
The nature of assay [7]: probe aLAP1 signal on lysate-treated microarray – cell lysate, small-molecule microarray, COS7 lysate, primary screen (AID 1124).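 Note: lysate comes from COS7 cells expressing LAP1 and is applied at 0.3 µg/mL; score merges spot fluorescence near 667 nm with signal-to-noise over triplicate slides.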 The settings on record: probe aLAP1, fluorescence, higher = more signal.
Assay [8] concerns Sam68 (KHDRBS1). The assay can be described thus: compounds binding KHDRBS1 protein – biochemical, small-molecule microarray, 635 nm fluorescence, primary screen (AID 1125).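 Note: score merges 667 nm channel intensity with signal to noise over triplicate slides.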 Conditions: higher = more signal.
For assay [9], the system named is Chordin-like protein 2 (CHRDL2). The assay can be described thus: compounds binding chordin-like 2 – biochemical, small-molecule microarray, 635 nm fluorescence, primary screen (AID 1126).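 Note: printed compound slides probed with Chrdl2 protein at 4 µg/mL for 1 h at 4 C; score merges 667 nm emission intensity with signal to noise over three replicate slides.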 The settings on record: fluorescence 635 nm, higher = more signal.
Assay [10] deals with Concanavalin-A (Canavalia ensiformis) (UniProt P02866). The assay can be described thus: compounds binding concanavalin A lectin – biochemical, small-molecule microarray, Alexa647 label, 635 nm, artefact control for SMM control protein annotation, primary screen (AID 1127).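 Note: z combines 667 nm emission intensity with signal-to-noise across three replicate slides.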 The settings on record: ConA-A647 binding fluorescence, higher = more signal.
Sequence of Concanavalin-A (Canavalia ensiformis) (P02866 whole entry, looked up): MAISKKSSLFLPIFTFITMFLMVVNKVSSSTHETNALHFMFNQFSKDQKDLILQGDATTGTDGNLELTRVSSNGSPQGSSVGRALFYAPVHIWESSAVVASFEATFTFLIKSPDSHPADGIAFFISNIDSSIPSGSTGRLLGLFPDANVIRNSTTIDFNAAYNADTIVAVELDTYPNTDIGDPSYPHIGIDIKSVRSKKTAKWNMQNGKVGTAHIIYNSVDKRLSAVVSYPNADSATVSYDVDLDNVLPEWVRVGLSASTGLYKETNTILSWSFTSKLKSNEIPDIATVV
Assay [11] in a line: compounds binding Alexa647 anti-His antibody – biochemical, small-molecule microarray, 635 nm fluorescence, artefact control for SMM control protein annotation, primary screen (AID 1128).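 Note: score merges feature fluorescence with signal-to-noise for each printed compound spot.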 The settings on record: higher = more signal.
In assay [12] the test system is Human papillomavirus type 1a E7 protein (residues 1-88). Briefly: HPV1a E7 small-molecule binders, primary screen, biochemical, small-molecule microarray, residues 1-88, 635 nm (AID 1129). Conditions: small-molecule microarray binding, fluorescence 635 nm; higher = more signal.
Assay [13] addresses Focal adhesion kinase 1 (Homo sapiens) (UniProt Q05397). The assay can be described thus: PTK2 protein binding on printed compound slides – biochemical, small-molecule microarray, 635/667 nm fluorescence, BSA, DTT, primary screen (AID 1130).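 Note: composite of spot emission at 667 nm and signal to noise over triplicate slides.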 Conditions: 635 nm fluorescence, higher = more signal.
Assay [14] concerns Fibrinogen (Alexa647-labelled). The assay can be described thus: Alexa647-fibrinogen binding to printed small molecules – biochemical, small-molecule microarray, 635/667 nm fluorescence, artefact control for SMM control-protein annotation, profiling panel (AID 1131).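 Note: z-score merges 667 nm fluorescence with per-spot signal-to-noise over triplicate slides.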 The settings on record: fibrinogen-A647 binding fluorescence, higher = more signal.
Assay [15] deals with Follistatin (Homo sapiens) (UniProt P19883). Briefly: FST protein binding to printed compounds – biochemical, small-molecule microarray, 635/667 nm fluorescence, primary screen (AID 1132). The settings on record: 635 nm fluorescence, higher = more signal.
Sequence of Follistatin (Homo sapiens) (P19883 whole entry, looked up): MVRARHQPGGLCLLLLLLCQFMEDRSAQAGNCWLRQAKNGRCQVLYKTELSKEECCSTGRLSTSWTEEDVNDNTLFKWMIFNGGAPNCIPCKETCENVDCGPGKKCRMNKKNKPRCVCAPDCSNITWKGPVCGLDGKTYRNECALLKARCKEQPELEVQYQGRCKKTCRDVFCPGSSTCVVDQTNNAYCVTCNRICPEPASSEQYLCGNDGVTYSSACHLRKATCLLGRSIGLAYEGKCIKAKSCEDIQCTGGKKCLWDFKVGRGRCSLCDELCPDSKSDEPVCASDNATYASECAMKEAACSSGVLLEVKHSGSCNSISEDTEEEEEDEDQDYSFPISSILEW
Assay [16] concerns the target Fibroblast growth factor 2 (Homo sapiens) (UniProt P09038). The assay can be described thus: basic fibroblast growth factor binding to printed compounds – biochemical, small-molecule microarray, 635/667 nm fluorescence, primary screen (AID 1133). Conditions: FGF2, fluorescence 635/667, higher = more signal.
Assay [17] can be described thus: JC-1 mitochondrial potential readout, lung cancer cells – cell-based, A549, JC-1 fluorescence, basal, 24 h, 100 nL, profiling panel (AID 1138).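 Note: A549 lung adenocarcinoma cells under basal conditions with no added stimulus; test concentration not given here.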 The settings on record: higher = more signal.
For assay [18], the system named is Lefty1. The assay can be described thus: Lefty1 protein binding to printed compounds – biochemical, small-molecule microarray, 635/667 nm fluorescence, primary screen (AID 1139). Conditions: fluorescence 635/667, higher = more signal.
In assay [19] the test system is wheat germ agglutinin (Triticum aestivum), Alexa647-labelled. Briefly: Alexa647-WGA lectin binding to printed small molecules – biochemical, small-molecule microarray, 635/667 nm fluorescence, artefact control for SMM control-protein annotation, profiling panel (AID 1140).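 Note: score merges 667 nm feature emission with signal to noise over triplicate slides.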 Conditions: WGA-A647 binding, 635 nm fluorescence, higher = more signal.
The target of assay [20] is Luciferin 4-monooxygenase (Photinus pyralis) (UniProt P08659). Briefly: inhibition of purified Photinus pyralis luciferase – biochemical, luminescence, purified enzyme, 2006 set, primary screen (AID 1141).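 Note: cell-free assay with purified firefly luciferase at 100 ng per well in PBS; test concentration not given here.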 Conditions: purified firefly luciferase, SteadyGlo luminescence, 30 min; higher = more signal, called active from +8 up or from −8 down.
Sequence of Luciferin 4-monooxygenase (Photinus pyralis) (P08659 whole entry, looked up): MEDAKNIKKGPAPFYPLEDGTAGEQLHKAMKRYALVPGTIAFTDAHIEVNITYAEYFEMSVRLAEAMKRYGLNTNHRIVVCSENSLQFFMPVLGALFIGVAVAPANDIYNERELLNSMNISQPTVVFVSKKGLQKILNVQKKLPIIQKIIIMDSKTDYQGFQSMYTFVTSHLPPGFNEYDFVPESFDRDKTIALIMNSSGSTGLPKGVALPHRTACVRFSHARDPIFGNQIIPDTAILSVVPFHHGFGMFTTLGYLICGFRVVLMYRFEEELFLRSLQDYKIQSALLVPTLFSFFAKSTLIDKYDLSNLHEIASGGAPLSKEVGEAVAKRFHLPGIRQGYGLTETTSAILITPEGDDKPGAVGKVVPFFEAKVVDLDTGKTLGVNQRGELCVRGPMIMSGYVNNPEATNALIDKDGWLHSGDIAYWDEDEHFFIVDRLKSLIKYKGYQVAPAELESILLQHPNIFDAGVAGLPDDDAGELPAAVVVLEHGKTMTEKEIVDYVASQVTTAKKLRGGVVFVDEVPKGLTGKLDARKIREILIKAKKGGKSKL

Sequence of Focal adhesion kinase 1 (Homo sapiens) (Q05397 whole entry, looked up): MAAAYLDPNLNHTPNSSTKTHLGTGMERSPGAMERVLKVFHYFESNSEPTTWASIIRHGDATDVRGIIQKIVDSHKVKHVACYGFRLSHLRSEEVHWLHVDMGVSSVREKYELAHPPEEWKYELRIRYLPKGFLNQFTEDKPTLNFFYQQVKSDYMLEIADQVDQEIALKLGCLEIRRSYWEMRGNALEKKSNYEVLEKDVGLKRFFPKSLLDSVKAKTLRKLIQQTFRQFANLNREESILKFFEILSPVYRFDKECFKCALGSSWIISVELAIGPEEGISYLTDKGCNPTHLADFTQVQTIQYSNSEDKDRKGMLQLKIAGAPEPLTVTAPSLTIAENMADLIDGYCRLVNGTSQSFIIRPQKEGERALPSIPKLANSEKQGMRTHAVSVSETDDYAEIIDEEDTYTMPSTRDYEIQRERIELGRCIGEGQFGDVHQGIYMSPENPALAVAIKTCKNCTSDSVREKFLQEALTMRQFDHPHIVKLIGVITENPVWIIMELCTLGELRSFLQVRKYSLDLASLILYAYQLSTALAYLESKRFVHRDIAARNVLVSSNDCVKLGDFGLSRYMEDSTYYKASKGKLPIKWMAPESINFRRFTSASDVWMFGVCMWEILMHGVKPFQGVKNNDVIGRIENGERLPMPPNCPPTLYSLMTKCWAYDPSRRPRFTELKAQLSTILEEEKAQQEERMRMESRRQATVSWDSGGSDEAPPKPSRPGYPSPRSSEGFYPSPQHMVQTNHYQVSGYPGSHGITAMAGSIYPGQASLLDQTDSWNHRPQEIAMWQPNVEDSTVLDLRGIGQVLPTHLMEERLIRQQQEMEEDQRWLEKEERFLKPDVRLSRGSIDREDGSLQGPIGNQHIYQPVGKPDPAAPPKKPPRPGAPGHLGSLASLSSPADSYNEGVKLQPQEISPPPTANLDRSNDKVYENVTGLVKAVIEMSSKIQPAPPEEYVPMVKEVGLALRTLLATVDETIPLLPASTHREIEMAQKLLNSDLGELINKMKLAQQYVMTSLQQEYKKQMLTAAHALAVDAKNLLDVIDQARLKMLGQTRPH
Sequence of Albumin (Bos taurus) (P02769 whole entry, looked up): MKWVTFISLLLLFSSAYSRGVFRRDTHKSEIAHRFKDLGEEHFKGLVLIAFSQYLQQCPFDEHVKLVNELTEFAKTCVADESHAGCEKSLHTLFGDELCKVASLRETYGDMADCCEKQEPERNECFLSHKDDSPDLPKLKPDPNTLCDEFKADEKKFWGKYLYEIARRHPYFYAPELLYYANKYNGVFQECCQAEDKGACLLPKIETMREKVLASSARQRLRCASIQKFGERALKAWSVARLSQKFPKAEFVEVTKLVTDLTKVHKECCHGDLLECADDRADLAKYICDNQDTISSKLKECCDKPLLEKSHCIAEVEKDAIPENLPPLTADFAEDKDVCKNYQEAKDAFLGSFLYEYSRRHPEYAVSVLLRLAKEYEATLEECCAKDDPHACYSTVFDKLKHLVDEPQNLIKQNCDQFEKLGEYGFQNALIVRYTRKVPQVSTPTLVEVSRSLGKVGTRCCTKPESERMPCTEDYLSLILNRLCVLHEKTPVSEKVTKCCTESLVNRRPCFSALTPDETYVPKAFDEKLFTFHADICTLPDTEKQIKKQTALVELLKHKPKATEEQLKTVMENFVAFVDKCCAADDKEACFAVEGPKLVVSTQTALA
Sequence of Fibroblast growth factor 2 (Homo sapiens) (P09038 whole entry, looked up): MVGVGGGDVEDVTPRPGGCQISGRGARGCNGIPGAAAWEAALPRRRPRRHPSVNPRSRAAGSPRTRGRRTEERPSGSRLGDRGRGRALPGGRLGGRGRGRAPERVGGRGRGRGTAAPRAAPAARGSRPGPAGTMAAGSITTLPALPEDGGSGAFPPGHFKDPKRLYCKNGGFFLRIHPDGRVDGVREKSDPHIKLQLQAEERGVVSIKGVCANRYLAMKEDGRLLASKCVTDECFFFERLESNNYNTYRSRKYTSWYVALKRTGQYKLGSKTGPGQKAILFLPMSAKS

With `Cc1cc2c(nc1C)CCCN2CC(O)CN1CCN(C)CC1` (stereo not given), the composite z-score in assay [1] is -0.562; in [3] it was -0.0636; in [4], -0.149; in assay [5] it was 0.622; in assay [6], 0.387; in assay [7] it was 0.289. The composite z-score in [8] came to 0.693; in assay [9] it was 0.731; in assay [10], 1.02; in [11], 1.51; in [12], 0.1; in [13] it was 0.648. Besides, the composite z-score in assay [14] was -0.702; in [15], 0.936; in assay [16], 0.688; in assay [18], 0.409; in assay [19], 1.02. Besides, the composite Z-score in assay [2] is 1.03 (inactive). The z-score in assay [17] was 0.63; in [20], 0.246 (inactive).
`COCCCNC(=O)[C@]1(Cc2ccccc2)N=C(c2ccc(OCCCO)cc2)O[C@@H]1c1ccccc1`: the composite z-score came out at 0.998 in assay [1]; 0.108 in assay [3]; 0.0745 in assay [4]; 0.726 in assay [5]; 3.09 in assay [6]; 0.401 in assay [7]. For the same compound, the composite z-score in assay [8] is 1.31; in assay [9] it was -0.547; in assay [10] it was 1.02; in assay [11] it was 1.26; in assay [12], 1.23; in assay [13], 1.03. For the same compound, the composite z-score in assay [14] was 0.99; in [15], 0.355; in [16], 0.827; in assay [18] it was -0.334; in assay [19], 1.09. Also, the composite Z-score in assay [2] is 0.12 (inactive). Further, the values for the z-score in assay [17] and in [20] were 0.549 and -0.515 (inactive), respectively.
For the compound `CO[C@@H]1COC(=O)CCC[C@@H](C)[C@H](OC)COC(=O)[C@H](Cc2ccccc2)NC(=O)CC=C[C@H]1C`, the composite z-score in assay [1] is -0.603; in assay [3] it was -0.16; in assay [4], -0.175; in assay [5], -0.571; in assay [6] it was -1.42; in assay [7], -0.34. Besides, the composite z-score in assay [8] was -1.56; in assay [9] it was 1.39; in assay [10], -1.21; in assay [11], 0.393; in [12] it was -2.53; in assay [13], -0.268. For the same compound, the composite z-score is -0.876 in assay [14]; 1.29 in assay [15]; 0.273 in assay [16]; 0.978 in assay [18]; -0.271 in assay [19]. Further, in [2], the composite Z-score is 0.274 (inactive). Besides, the z-score in assay [17] is -0.972; in [20], -0.418 (inactive).
On to `C[C@H]1Cc2c(-c3ccccc3)nc3c(c2CO1)CN(CCOc1ccccc1)CC3`, for which the composite z-score in assay [1] was 0.68; in assay [3], 0.0667; in assay [4] it was -0.112; in assay [5], 0.352; in assay [6] it was 0.71; in assay [7] it was 0.292. The composite z-score in [8] came out at 1.3; in assay [9], 0.521; in assay [10], 0.993; in assay [11] it was 1.08; in assay [12] it was 0.576; in [13], 0.269. Besides, the composite z-score in [14] was found to be 0.728; in [15] it was 1.09; in [16] it was 1.08; in assay [18], 1.11; in assay [19] it was 0.253. In addition, the composite Z-score in assay [2] was -0.2 (inactive). Moreover, the z-score in [17] is 3.24; in [20], -1.41 (inactive).
Take `CC1CC/C=C\[C@H]2OC34C=CCN(C(C)C)C(=O)[C@H]3N(CCCO)C(=O)[C@@H]4C2C(=O)O1` (stereo not given in full): the composite z-score in [1] was 0.468; in assay [3], -0.0018; in assay [4], -0.0621; in [5], 0.9; in [6], 0.702; in assay [7] it was 0.962. Moreover, the composite z-score in assay [8] is -0.499; in [9], -0.951; in assay [10], -1.74; in assay [11] it was 1.41; in assay [12], -0.883; in [13], -0.716. In addition, the composite z-score in assay [14] was -1.5; in assay [15], -1.07; in assay [16] it was -1.24; in assay [18], -0.837; in assay [19], -1.09. Also, in assay [2], the composite Z-score was -1.03 (inactive). Also, the results for the z-score in assay [17] and in assay [20] were 0.439 and -0.623 (inactive), respectively.

Source of the values: PubChem BioAssay.
